From PubChem BioAssay (NCI)
This is part of a sample that, as a whole, favours compounds with a hit. Of some 83,000 tested, about 20% had one in any assay.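 Testing used 96-well plates and a 48-hour single-concentration exposure. Example: -40 means 40% of the starting cells died.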 A number with no mark means an inactive call. Activity calls are given as the source filed them. Rule for the calls: active = growth percent below 10; inactive = the rest.

tested on: UO-31 renal; assay: NCI-60 one-dose screen, 48 h (100 = growth as untreated, 0 = no growth, -100 = all killed); settings: 10 µM unless noted

Compared with `COc1cc(/C=C/C(=O)c2ccc(Nc3ncnc4ccccc34)cc2)cc(OC)c1`, `COc1ccc(C(=O)c2cc3c(N)c(C(=O)Nc4cccc(OC)c4)sc3nc2C)cc1` is lower in growth: 51.2% for the first, 49.3% for the second.

Going from `CCC(C)N(CCNc1cc(OC)cc2cccnc12)CCC(C)C` (stereo not given) to `CC1=NNC(=O)C1CCC(=O)N/N=C(\C)c1ccc2ccccc2c1` (stereo not given), the growth rises from 77.8% to 84.8%.

First: S=c1[nH]cccc1-c1nnc2n1Nc1nc3ccccc3cc1CS2
Second: O=S(=O)(c1cccc(NC2=Nc3cccc4cccc2c34)c1)N1CCCC1
The growth of the first is higher: 70.2% for the first, 67.5% for the second.

Going from `NC(=O)C1(N2CCCCC2)CCN(CCCC(=O)c2ccc(F)cc2)CC1` to `O=C(O)c1cn(C2CC2)c2cc(N3CCN(C(=O)C[n+]4cccc5ccccc54)CC3)c(F)cc2c1=O`, the growth falls from 88.9% to 67.1%.

Compared with `O=c1[nH]nc(-c2ccc(Br)cc2)cc1Cc1ccc(O)cc1`, `COc1ccc(C(=O)c2cc3c(N)c(C(=O)Nc4ccc(Br)cc4)sc3nc2C)cc1` is lower in growth: 77.3% for the first, 72.3% for the second.

First: N/C(=N\N=C\c1cc2ccccc2s1)N/N=C/c1cc2ccccc2s1
Second: COc1ccc(Cn2nc(-c3ccccc3)c3c2CCc2cnoc2-3)cc1
The growth of the first is higher: 87.7% for the first, 70% for the second.

First: O=C(O)CNC(=O)CN1C(=O)c2ccccc2C1=O
Second: O=C1CCCCCCCCC(O)C(O)CCCC(c2cccs2)O1 (stereo not given)
The growth of the first is higher: 86.3% for the first, 75.2% for the second.

`OC1(c2ccc(Cl)c(C(F)(F)F)c2)CCN(CCCC(c2ccc(F)cc2)c2ccc(F)cc2)CC1` was tested, and the growth was -65.7% (active).
